Assay results taken from PubChem BioAssay.
Several values for one entry are separate records, joined by “and”; a condition that tells them apart may be missing. Identical values can stand only once.

What follows are compounds tested against Mitogen-activated protein kinase 7 (Homo sapiens) (UniProt Q13164) (assay: ERK5 transactivation activators in reporter cells, primary screen, cell-based, HTS (AID 1508626;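 note: luciferase driven by Gal4-ERK5 fusion binding five Gal4 sites before minimal TATA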)). Details: HeLa Gal4-ERK5 transactivation, 18 h, at 5 µM, active compounds read high;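 active = luciferase signal above three times the same-plate solvent-only control wells; inactive = the rest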.
Chain of Mitogen-activated protein kinase 7 (Homo sapiens) (Q13164 whole entry, looked up, the tested form may be a part): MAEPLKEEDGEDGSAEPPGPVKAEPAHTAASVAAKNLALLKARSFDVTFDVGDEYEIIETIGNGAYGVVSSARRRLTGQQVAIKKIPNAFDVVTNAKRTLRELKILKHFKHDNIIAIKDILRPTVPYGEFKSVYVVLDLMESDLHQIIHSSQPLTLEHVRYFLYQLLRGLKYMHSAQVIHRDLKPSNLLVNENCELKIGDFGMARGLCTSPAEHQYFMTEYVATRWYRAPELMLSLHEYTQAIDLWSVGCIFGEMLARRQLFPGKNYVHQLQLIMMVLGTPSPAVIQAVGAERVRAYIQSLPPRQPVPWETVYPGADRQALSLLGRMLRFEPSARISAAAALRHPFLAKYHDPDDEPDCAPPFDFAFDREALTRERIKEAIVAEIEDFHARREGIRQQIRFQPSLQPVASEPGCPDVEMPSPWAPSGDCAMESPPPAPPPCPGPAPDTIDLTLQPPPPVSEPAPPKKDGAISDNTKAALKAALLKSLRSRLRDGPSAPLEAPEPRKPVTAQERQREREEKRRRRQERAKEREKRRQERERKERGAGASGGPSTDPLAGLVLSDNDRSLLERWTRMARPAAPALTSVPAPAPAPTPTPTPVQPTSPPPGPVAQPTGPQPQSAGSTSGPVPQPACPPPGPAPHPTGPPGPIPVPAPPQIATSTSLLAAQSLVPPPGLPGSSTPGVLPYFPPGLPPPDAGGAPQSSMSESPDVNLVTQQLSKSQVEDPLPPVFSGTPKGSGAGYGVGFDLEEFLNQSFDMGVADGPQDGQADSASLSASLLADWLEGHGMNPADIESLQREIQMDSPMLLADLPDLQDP

Luciferase signal, inactive:
CCCc1cc(OC)c2c(c1)OCO2 216 AU, COc1ccc(/C=C/C(=O)O)cc1OC 52 AU and 80 AU, CC[C@@H](C(=O)[C@@H](C)[C@@H](O)[C@H](C)[C@@H]1O[C@@H]([C@@H](CC)C(=O)O)CC[C@@H]1C)[C@H]1OC2(C=C[C@@H](O)[C@]3(CC[C@@](C)([C@H]4CC[C@](O)(CC)[C@H](C)O4)O3)O2)[C@H](C)C[C@@H]1C (stereo not given in full) 36 AU, C=C[C@@H](C1=CC(=O)C(OC)=C(OC)C1=O)c1ccccc1 136 AU, O=C1C=CC(=O)c2c(O)c(Cl)c(Cl)c(O)c21 12 AU, C=CCS(=O)C[C@H](N)C(=O)O (stereo not given in full) 128 AU, O=C(/C=C/c1ccccc1)c1ccc(O)cc1O 52 AU, COc1cc2oc3cc(OC)c(OC)c(CC=C(C)C)c3c(=O)c2c(O)c1CC=C(C)C 72 AU, COc1cc(O)c(C(=O)/C=C/c2ccc(OC)c(O)c2)c(OC)c1 84 AU, COc1cc(OC)c2c(=O)c(O)c(-c3ccc(OC)c(OC)c3)oc2c1 64 AU, CC(=O)Oc1ccc2c(c1C(C)C)CCC1C(C)(C)CCC[C@]21C (stereo not given in full) 20 AU, O=C(NC1CCCCC1)NC1CCCCC1 60 AU, Cc1c(S(=O)(=O)O)oc2c1C(=O)C(=O)c1c-2ccc2c1CCCC2(C)C 48 AU, O=C(O)/C=C/C=C/c1ccc2c(c1)OCO2 24 AU, CC(C)c1ccc2c(c1)CCC1C(C)(C(N)=O)CCCC21C (stereo not given) 64 AU, COc1ccc2oc3ccccc3c(=O)c2c1 88 AU, CCCCCCCCCCCCCCCC(=O)OCC(O)CO (stereo not given) 72 AU, O=S(=O)(O)c1cc(N=C=S)ccc1/C=C/c1ccc(N=C=S)cc1S(=O)(=O)O 52 AU, C=CC(C1=CC(=O)C=CC1=O)c1ccccc1 (stereo not given) 64 AU, CC(CCC(=O)O)[C@H]1CCC2C3C[C@H](O)[C@@H]4C[C@H](O)CC[C@]4(C)C3CC[C@@]21C (stereo not given in full) 60 AU, O=c1cc(-c2ccccc2O)oc2cc(O)ccc12 112 AU, C/C1=C/CC(C)(C)/C=C/C/C(C)=C/CC1 60 AU, S=c1ccss1 52 AU, CC(=O)O[C@H]1C[C@@H](OC(C)=O)C(C)(C)C2C[C@@H](O)[C@]3(C)C(CC[C@@]4(C)[C@H](c5ccoc5)OC(=O)[C@H]5O[C@]543)[C@]21C (stereo not given in full) 28 AU, CC(=O)Oc1cc(OC(C)=O)c2c(c1)O[C@H](c1ccc(OC(C)=O)c(OC(C)=O)c1)[C@@H](OC(C)=O)C2 16 AU, CC1(C)C(=O)[C@@H]2C[C@@]3(O)C4=CC(=O)O[C@@H](c5ccoc5)[C@]4(C)CCC3C(C)(C2=O)[C@H]1CC(=O)O (stereo not given in full) 20 AU, OC[C@H]1O[C@@H](O[C@H]2[C@H](O)[C@@H](O)[C@@H](O)O[C@@H]2CO)[C@H](O)[C@@H](O)[C@@H]1O 32 AU, CC(=O)OC/C=C(\C)CC/C=C(\C)CC/C=C(\C)CC/C=C(\C)CC/C=C(\C)CC/C=C(\C)CC/C=C(\C)CC/C=C(\C)CCC=C(C)C 84 AU, CC(=O)O[C@@H]1CC2C(C)(C)C(=O)C3OC3[C@]2(C)C2CC[C@@]3(C)[C@H](c4ccoc4)OC(=O)C4OC43[C@@]21C (stereo not given in full) 4 AU, O=C(O)c1ccc2c(c1)OCO2 48 AU, C=C[C@@]1(C)CC(=O)[C@@]2(O)[C@](C)(O1)[C@@H](O)[C@@H](O)C1C(C)(C)CC[C@H](O)[C@@]12C (stereo not given in full) 80 AU, COc1ccc(-c2cc(=O)c3c(OC)c(OC)c(OC)cc3o2)cc1OC 36 AU, CC(=O)O[C@H]1C[C@@H](O)C(C)(C)C2C[C@@H](OC(C)=O)[C@]3(C)C(CC[C@@]4(C)[C@H](c5ccoc5)OC(=O)C5OC543)[C@]21C (stereo not given in full) 40 AU, COc1ccc([C@H]2COc3c(ccc(O)c3OC)C2)c(OC)c1O 60 AU, CC1(C)C(=O)C=C[C@@]2(C)C1CC(=O)[C@]1(C)C2CC[C@@]2(C)[C@H](c3ccoc3)OC(=O)[C@H]3O[C@]321 (stereo not given in full) 16 AU, COc1ccc(-c2cc(=O)c3c(O)c(OC)c(OC)c(OC)c3o2)cc1OC 112 AU, NC(Cc1ccc(F)cc1)C(=O)O (stereo not given) 100 AU, O=c1cccc2ccc(O)c(O)c2c1O 44 AU, C#CCCCCCCCCCCCc1ccco1 148 AU, COC1=CC(=O)C(O)=C/C1=C\C=C\c1ccccc1 12 AU
